# Where “and” joins values, the source holds several entries; their conditions need not be identical. Equal entries are not always repeated. About 11,000 (3.5%) of roughly 310,000 compounds were called active. About 4% were inconclusive and are not listed. This is one part of a sample in which actives are shown more often than they occur. Unmarked numbers belong to inactive results. Calls follow the shape of the dose curve; as a rule, active = well fitted inhibition curve with a large enough effect; inconclusive = small, poorly fitted or top-dose-only effect, or another doubt; inactive = no such curve, though single readings can be large or run the other way.
# Target: 4'-phosphopantetheinyl transferase ffp (Bacillus subtilis) (UniProt Q9F4F7)
# Experiment: qHTS Assay for Inhibitors of Bacillus subtilis Sfp phosphopantetheinyl transferase (PPTase);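 also: the enzyme is Sfp with the accession as filed and its product quenches rhodamine fluorescence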;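 as to largest response in the series, negative = inhibition: 0% = enzyme reaction without inhibitor and -100% = no enzyme wells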
# Details: Biochemical Sfp PPTase activity
# In short: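 Buffer: 50 mM Hepes-Na pH 7.6, 10 mM MgCl2, 0.01% Nonidet P-40, 0.01% BSA. Enzyme 15 nM, pre-exposed to compound 15 min; substrates then added and fluorescence change tracked over 30 min.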
# Potency is read from the fitted curve at half-maximal effect.
SMILES,"largest response in the series, negative = inhibition",Potency
COC(=O)C(C(=O)OC)[C@@H]1CCCC(=O)C1,-0.107%,
CCN(CC)S(=O)(=O)c1cc([N+](=O)[O-])ccc1N=Nc1c(O)n(C)c2ccccc12,22.9%,
CCCn1c(C2CCCN2c2nc(-c3ccc(OC)cc3)cs2)nc2ccccc21 (centres undefined),,89.1 µM (active)
CN(Cc1ccco1)c1ncncc1-c1ccoc1,,79.4 µM (active)
O=C(/C=C/c1ccc2c(c1)OCCO2)c1ccc(O)cc1,-4.02%,
CC(NC(=O)COc1ccc(-c2ccccc2)cc1)C1CCCO1 (centres undefined),-4.17%,
O=C(NCc1ccccc1)C(c1ccco1)N(C(=O)c1csnn1)c1ccccc1F (centres undefined),11.4%,
CC(Sc1nnc2c(n1)C1CCC2(C)C1(C)C)C(=O)Nc1ccccc1 (centres undefined),6.3%,
COc1ccc(N2CCN(C(=S)Nc3ccc(S(N)(=O)=O)cc3)CC2)cc1,,11.2 µM (active)
Cc1cc(S(=O)(=O)NC2CCCC2)ccc1-n1cnnn1,16.3%,
Cc1cccc2c1-c1sc(C(=O)NCCCN3CCc4ccccc4C3)cc1CO2,,44.7 µM (active)
CC(C)Cn1cnc2c1c(=O)n(CC(=O)NN)c(=O)n2Cc1ccccc1,10.8%,
COc1cc(OC)c2c(C)cc(=O)oc2c1C(CCN1CCCCC1)c1ccc(N(C)C)cc1 (centres undefined),-9.21%,
CCC(C)NC(=O)C1c2ccccc2Oc2ccccc21 (centres undefined),5.93%,
O=C(CN1C(=O)COc2ccccc21)NCCN1CCc2ccccc2C1,7.58%,
COc1cc(CNC2CCCC2)c(Br)cc1OCc1ccccc1,9.9%,
Cc1ccc(C(=O)Oc2ccc(C(=S)N3CCOCC3)cc2)cc1,-21.7%,
CCc1ccc(-n2c(=S)sc3c(=O)n(-c4ccccc4OC)c(=S)[nH]c32)cc1,-10.9%,
CCOC(=O)Cc1csc(NC(=O)CSc2nnc(-c3cccnc3)n2Cc2ccco2)n1,-19.3%,
Nc1scc[n+]1Cc1cccc2cccnc12,17.3%,
COc1ccc(-c2cc(=O)oc3cc(OC(C)C(=O)NCC4CCC(C(=O)O)CC4)ccc23)cc1 (centres undefined),18.5%,
Cn1c(SCc2nc3ccccc3s2)nnc1-c1ccc2c(c1)OCO2,,14.1 µM (active)
CN(C)CCCN(C(=O)c1ccc(S(=O)(=O)N2CCCc3ccccc32)cc1)c1nc2ccc(F)cc2s1,,56.2 µM (active)
COc1ccc(CNc2ncncc2-c2ccccc2OC)c(OC)c1,-6.24%,

SMILES,"largest response in the series, negative = inhibition",Potency
CC(=O)N1CCN(CC(=O)Nc2ccc(C)c(F)c2)CC1,-24.9%,
O=C(CN1CCCC1)Nc1sc2c(c1C(=O)Nc1ccccc1)CCCC2,-1.37%,
COC1=C(N2CCOCC2)C(=O)c2ccccc2C1=O,-22.9%,
Cc1cccc(N2CCN(C(=O)CCS(=O)(=O)c3ccc4c(c3)NC(=O)C(C)S4)CC2)c1C (centres undefined),10.9%,
CCN1CCN(c2sc(S(C)(=O)=O)nc2S(=O)(=O)c2ccc(Cl)cc2)CC1,14.2%,
COc1cccc(C2Nc3cccc4cccc(c34)N2)c1,6.1%,
COc1ccc(CNS(=O)(=O)c2cc(-c3cc(C)no3)ccc2C(C)C)cc1,7.48%,
CCS(=O)(=O)c1cc([N+](=O)[O-])c(Sc2ccccc2N)s1,,3.98 µM (active)
O=C(O)CCCn1cc(NC(=O)COc2cccc(Cl)c2)cn1,12.9%,
COc1ccc(CNC(=O)c2ccc3oc(C(C)C)nc3c2)cc1,2.49%,
S=C(NCc1ccco1)Nc1ccc2c(c1)OCCO2,,28.2 µM (active)
Cc1nnc(NC(=O)/C=C/c2ccco2)s1,,11.2 µM (active)
O=c1cc(-c2ccc(O)c(O)c2)oc2cccc(O)c12,-4.56%,
CCCn1nnnc1NCc1ccc(OC)cc1,10.3%,
CSc1nc2ccccc2c(=O)n1Cc1ccc(F)cc1,-16.2%,
CN(C)C(=O)c1ccc(NC(=O)c2ccccc2-c2ccccc2)cc1,-2.24%,
CC(C)C(=O)Nc1ccc2oc(=O)ccc2c1,13.6%,
COc1cc(S(=O)(=O)N2CCN=C2c2ccccc2)ccc1Cl,14%,
O=C(Nc1cccc(-c2cccc(Cl)c2)c1)C1CCN(C2CCC2)CC1,-24.2%,
CSc1ncccc1C(=O)Nc1ccc(C)cn1,10.7%,
COc1ccc(-c2onc3ccc(C(C)=O)cc23)cc1,15.7%,
COC(=O)c1ccc(NC(=O)CSc2nncn2-c2cccnc2)cc1,16.4%,
OC(CNCC1CCCO1)Cn1c2ccc(Br)cc2c2cc(Br)ccc21 (centres undefined),,22.4 µM (active)
COC(=O)c1ccc(OC(=O)c2cnccn2)cc1,-8.15%,

SMILES,"largest response in the series, negative = inhibition",Potency
CCCn1c(CCNc2nc(-c3ccc(OC)cc3)cs2)nc2ccccc21,-0.532%,
CCC(c1nnnn1Cc1ccco1)N(Cc1cc2cc(OC)ccc2[nH]c1=O)C1CCCCC1 (centres undefined),,3.55 µM (active)
COc1cccc(-c2coc3cc4oc(=O)c(CC(=O)O)c(C)c4cc23)c1,3.72%,
CC(C)c1nnc(NC(=O)CCC(=O)N2CCN(c3cccc(Cl)c3)CC2)s1,0.428%,
COc1ccc(N2C(=O)C3CCCN3C2c2cccs2)cc1 (centres undefined),-3.66%,
CCCC[C@H]1COCCS(=O)(=O)N1Cc1cccc(Cl)c1,-5.24%,
Cc1cc(C)c(NC(=S)N2CCCC2C(=O)O)c(C)c1 (centres undefined),,35.5 µM (active)
CCCCC(CC)CNCc1cccn1CCN1CCOCC1 (centres undefined),-12.1%,
CC(=O)NS(=O)(=O)c1ccc(N/C(N)=N/c2nc(C)cc(C)n2)cc1,6.28%,
O=C1NC(c2ccncc2)Nc2sc3c(c21)CCCC3 (centres undefined),,35.5 µM (active)
CN1CCN(CCCCOc2cccc3ccccc23)CC1,4.87%,
Cc1nc2cnc(N3CCNCC3)nc2n(CCc2ccccc2)c1=O,-8.2%,
COc1ccc(CN2C3CCCC2CC(NC(=O)c2cccc(F)c2)C3)cc1 (centres undefined),9.04%,
CC(C)(C)C(=O)CSc1nc2ccccc2o1,7.38%,
CCCSc1nc(NCc2ccco2)c2c3c(sc2n1)COC(C)(CC)C3 (centres undefined),-1.25%,
COc1cc(Cl)c(C)cc1NC(=O)CSc1nnc(-c2cccnc2)n1Cc1ccco1,-18.1%,
COc1ccc(/C=N/Nc2ccccc2C(=O)O)cc1,11.5%,
COC(=O)c1c(C)[nH]c(C)c1-c1ccc([N+](=O)[O-])cc1,9.93%,
Cc1nc(-c2ccc(Cl)cc2)sc1C(=O)NN,5.7%,
Cc1cccn2cc(-c3cccc(S(=O)(=O)N4CCCCC4)c3)nc12,-2.13%,
CC(=O)Nc1ccc(S(=O)(=O)N2CCC(NC(=O)c3ccccc3)CC2)cc1,22.8%,
CCOC(=O)C1=C(C)N=C2c3ccccc3C(=O)C2C1c1ccc(Br)cc1 (centres undefined),10.1%,
COCCNC(=O)Nc1ccc2nc(-c3ccco3)c(-c3ccco3)nc2c1,,4.47 µM (active)
CCc1ccc(CN(C)C(=O)C2CCC(=O)N(Cc3cccc(OC)c3)C2)nc1 (centres undefined),14.7%,

SMILES,"largest response in the series, negative = inhibition",Potency
CCOC(=O)c1c(NC(=O)Cn2nc(C(F)(F)F)cc2C)sc2c1CCC2,-2.66%,
O=C(NCC1CC1)C1(C(F)(F)F)C/C(=C\CCO)CCCO1 (centres undefined),1.74%,
Cc1ccc2c(c1)N(CC(=O)N1CCCC(C)C1)C(=O)CO2 (centres undefined),5.13%,
C[C@H]1Cc2c(COc3ccccc3)nc3c(c2CO1)CN(C(=O)NCc1ccco1)CC3,2.41%,
Cc1ccc(-c2nn(-c3cccc(F)c3)cc2CNCCc2ccncc2)o1,-5%,
O=C(c1cc2ccccc2o1)N1CCN(Cc2ccccc2)CC1,8.96% and -10.3%,
CS(=O)(=O)c1ccc(Cl)c(NC(=O)Nc2ccccc2)c1,7.87%,
COc1ccccc1C(=O)Nn1cnnc1,6.61%,
CN1CCN(C(=O)C2C3C=CC(C3)C2C(=O)O)CC1 (centres undefined),-2.06%,
Cc1cc(C)cc(N(CC(=O)NCCSCc2ccco2)S(C)(=O)=O)c1,9.95%,
CCOC(=O)C1(Cc2cccc(OC)c2)CCN(C(C)COC)CC1 (centres undefined),2.4%,
COc1ccc(-c2nc(SCC(=O)N3CCOCC3)n[nH]2)cc1,18.2%,
COC(=O)COc1ccc2c(c1C)O/C(=C\c1ccco1)C2=O,,50.1 µM (active)
COc1ccc(CCNC(=O)Cc2ccc(C)cc2)cc1OC,,39.8 µM (active)
CC1CN(CCCOc2ccccc2-c2ccccc2)CC(C)O1 (centres undefined),,56.2 µM (active)
O=c1oc2ccccc2cc1-c1cn(-c2ccccc2)c(=S)[nH]1,,35.5 µM (active)
COc1ccc(OC)c(-c2c(=O)n(OCc3ccccc3Br)c3ccccc3[n+]2[O-])c1,9.79%,
COc1ccc(NC(=S)Nc2ccc(S(N)(=O)=O)cc2)c(C)c1,,50.1 µM (active)
CN(C(=O)c1cccc([N+](=O)[O-])c1)c1ccccc1C(=O)NCc1ccccc1,15.3%,
Cc1ccccc1CN1C(=O)c2ccccc2Sc2ccc(C(=O)NCCCN3CCOCC3)cc21,-13.2%,
COc1ccc(OCC(=O)NNC(=O)c2ccc(-c3ccccc3)cc2)cc1,-6.16%,
O=C(c1ccc(Br)o1)N1CCN(CCOc2ccccc2)CC1,15.3%,

# Reference: PubChem BioAssay AID1490 (National Center for Advancing Translational Sciences (NCATS), 2009)
